The values below come from PubChem BioAssay (Tox21).

Values without a mark were called inactive. Inconclusive results are not listed. The source made the active and inactive calls. Calls come from the whole dose curve; as a rule, active = well fitted curve in the direction sought with a large enough effect in the repeat runs; inconclusive = weak or mixed curves; inactive = no such curve, though single readings can be large; an effect the other way counts as inactive or inconclusive.

Assay [1] is described as follows: qHTS RealTime-Glo MT Cell Viability Assay in HEK293 cells - 16 hour (AID 1224872). For activity change, negative = cytotoxicity: top concentration of the series differs between compounds. Note: nearly all actives have a fitted effect of over 50% in size. Note: potency is the fitted concentration of half-maximal effect. The gist of the method: (§1)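 Assay medium contained NanoLuc luciferase plus cell-permeant prosubstrate, added with HEK293 cells at 600 cells/well. After 5 h at 37 C/5% CO2 compounds were added; plates stayed at 37 C for 40 h with serial luminescence reads.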
(In general: In qHTS, concentration-response curves come from the screen itself.)

A short description of assay [2]: A CellTox Green Cytotoxicity Assay to monitor cytotoxicity in HEK293 cells - 24 hour (AID 1224875). Note: series mostly up to about 77 µM; nearly all actives have a fitted effect of over 45% in size. The gist of the method:
(§2)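 HEK293 cells, 600/well, were preincubated 5 hours and then exposed to compounds at 37 C for up to 40 hours. A cell-impermeant cyanine dye staining dead-cell DNA was read by fluorescence at 0, 8, 16, 24, 32 and 40 h time points.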

The nature of assay [3]: A CellTox Green Cytotoxicity Assay to monitor cytotoxicity in HepG2 cells - 16 hour (AID 1224876). Note: nearly all actives have a fitted effect of over 45% in size. Note: potency is the fitted concentration of half-maximal effect. The gist of the method:
(§3)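 HepG2 cells, 600/well, preincubated 5 h with CellTox Green dye, then exposed to Tox21 compounds in DMSO at 37 C for up to 40 h. Dead-cell DNA fluorescence read at the indicated time point.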

The nature of assay [4]: qHTS RealTime-Glo MT Cell Viability Assay in HepG2 cells - 32 hour (AID 1224877). Note: nearly all actives have a fitted effect of over 55% in size. The gist of the method: (§4)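 qHTS, HepG2, 600 cells/well, RealTime-Glo (NanoLuc + prosubstrate) added with cells; 5 h preincubation; DMSO compound addition; 37 C; luminescence at 0/8/16/24/32/40 h.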
A short description of assay [5]: A CellTox Green Cytotoxicity Assay to monitor cytotoxicity in HepG2 cells - 24 hour (AID 1224878). Note: nearly all actives have a fitted effect of over 45% in size. The gist of the method: as §3
Assay [6] is described as follows: qHTS RealTime-Glo MT Cell Viability Assay in HEK293 cells - 0 hour (AID 1224880). Note: top concentration of the series differs between compounds; nearly all actives have a fitted effect of over 45% in size. The gist of the method:
(§5)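 600 cells/well were plated with the nonlytic NanoLuc/prosubstrate reagent, pre-incubated 5 h, then given 23 nL of compound in DMSO. Incubation at 37 C for 40 h, with luminescence from viable-cell-reduced substrate read repeatedly from 0 h.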

Assay [7] in a line: A CellTox Green Cytotoxicity Assay to monitor cytotoxicity in HEK293 cells - 32 hour (AID 1224881). Note: nearly all actives have a fitted effect of over 40% in size. The gist of the method: as §2
Assay [8] is described as follows: A CellTox Green Cytotoxicity Assay to monitor cytotoxicity in HepG2 cells - 0 hour (AID 1224882). Note: nearly all actives have a fitted effect of over 35% in size. The gist of the method:
as §3

Assay [9] can be described thus: A CellTox Green Cytotoxicity Assay to monitor cytotoxicity in HepG2 cells - 32 hour (AID 1224883). Note: nearly all actives have a fitted effect of over 50% in size. The gist of the method:
as §3

A short description of assay [10]: A CellTox Green Cytotoxicity Assay to monitor cytotoxicity in HEK293 cells - 8 hour (AID 1224884). Note: nearly all actives have a fitted effect of over 35% in size. The gist of the method:
as §2

Assay [11] in a line: qHTS RealTime-Glo MT Cell Viability Assay in HepG2 cells - 16 hour (AID 1224885). Note: nearly all actives have a fitted effect of over 50% in size. The gist of the method:
as §4

The nature of assay [12]: qHTS RealTime-Glo MT Cell Viability Assay in HEK293 cells - 24 hour (AID 1224886). For activity change, negative = cytotoxicity: top concentration of the series differs between compounds. Note: nearly all actives have a fitted effect of over 50% in size. Note: potency is the fitted concentration of half-maximal effect. The gist of the method: as §1
A short description of assay [13]: qHTS RealTime-Glo MT Cell Viability Assay in HEK293 cells - 8 hour (AID 1224887). For activity change, negative = cytotoxicity: top concentration of the series differs between compounds. Note: nearly all actives have a fitted effect of over 50% in size. Note: potency is the fitted concentration of half-maximal effect. The gist of the method: as §5
The nature of assay [14]: A CellTox Green Cytotoxicity Assay to monitor cytotoxicity in HEK293 cells - 16 hour (AID 1224888). Note: nearly all actives have a fitted effect of over 35% in size. The gist of the method: as §2
Assay [15] is described as follows: qHTS RealTime-Glo MT Cell Viability Assay in HepG2 cells - 0 hour (AID 1224889). Note: nearly all actives have a fitted effect of over 50% in size. The gist of the method: as §4
Assay [16] is described as follows: A CellTox Green Cytotoxicity Assay to monitor cytotoxicity in HepG2 cells - 8 hour (AID 1224890). Note: nearly all actives have a fitted effect of over 45% in size. Note: potency is the fitted concentration of half-maximal effect. The gist of the method:
as §3

Assay [17] is described as follows: qHTS RealTime-Glo MT Cell Viability Assay in HepG2 cells - 8 hour (AID 1224873). Note: nearly all actives have a fitted effect of over 55% in size. The gist of the method: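 HepG2 cells (600/well) mixed with RealTime-Glo MT reagent, settled 5 h at 37 C/5% CO2 before compound addition. Nonlytic NanoLuc luminescence from viable-cell prosubstrate reduction read repeatedly during 40 h treatment at 37 C.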
Assay [18] can be described thus: qHTS RealTime-Glo MT Cell Viability Assay in HEK293 cells - 40 hour (AID 1224874). Note: nearly all actives have a fitted effect of over 50% in size. Note: potency is the fitted concentration of half-maximal effect. Particulars: RealTime-Glo luminescence; max response: hits give low values. The gist of the method:
as §5

Assay [19] is described as follows: A CellTox Green Cytotoxicity Assay to monitor cytotoxicity in HepG2 cells - 40 hour (AID 1224879). Note: nearly all actives have a fitted effect of over 40% in size. The gist of the method:
as §3
% is set by controls: 0 for no effect and ±100 for the full control effect.

On to `O=C(O[C@@H](C(=O)O)[C@@H](OC(=O)c1ccccc1)C(=O)O)c1ccccc1`, for which the Potency entry in assay [1], in assay [2], in [3], in [4], in assay [5] and in assay [7] was “inactive” in each case. For the same compound, the Potency result in assay [8], in assay [9], in [10], in [12], in assay [13] and in assay [14] was “inactive” in each case. Also, the Potency result in assay [15] and in [16] was “inactive” in each case. Besides, the call in assay [6] and in assay [11] was inactive.
On to `CCC/C=C/CO`, for which the Potency result in assay [1], in [2], in assay [3], in assay [5], in assay [19] and in assay [7] was “inactive” each time. Also, the Potency entry in [8], in assay [9], in assay [10], in assay [12], in assay [13] and in assay [14] was “inactive” in each case. Also, the Potency result in assay [15] and in assay [16] was “inactive” each time. The call in assay [17] and in assay [11] was inactive. For the same compound, in [18], the max response is 0.426%.
Take `O=[N+]([O-])c1nccn1CO[C@@H](CO)[C@H](O)CO`: the Potency entry in [1], in [2], in assay [3], in assay [4], in assay [5] and in assay [19] was “inactive” each time. The Potency entry in assay [7], in [8], in assay [9], in assay [10], in assay [12] and in assay [13] was “inactive” in each case. Moreover, the Potency entry in assay [14], in assay [15] and in assay [16] was “inactive” each time. Besides, the max response in assay [18] was -3.33%. The compound was classed as inactive in assay [6] and in assay [11].
With `CCOC(=O)COc1ccc2c(c1)CC(NCC(O)c1cccc(Cl)c1)CC2` (stereo unspecified), the Potency entry in assay [1], in assay [4], in [8] and in [12] was “inactive” throughout. Further, the compound was classed as inactive in assay [17] and in assay [11]. The max response in [18] is -17.8%. For the same compound, the Potency in [3] and in assay [16] was 44 µM (active) throughout.
`COC(=O)N[C@H](C(=O)N[C@@H](Cc1ccccc1)[C@@H](O)CN(Cc1ccc(-c2ccccn2)cc1)NC(=O)[C@@H](NC(=O)OC)C(C)(C)C)C(C)(C)C`: the Potency result in assay [1], in assay [4], in assay [7], in assay [10], in assay [12] and in [13] was “inactive” each time. In [14], the Potency entry was “inactive”. In assay [18], the max response was -6.22%. Also, the outcome in assay [6] and in [11] was inactive.
Take `CCCc1c2oc(C(=O)O)cc(=O)c2cc2c(=O)cc(C(=O)O)n(CC)c12`: the Potency entry in assay [1], in [3], in assay [5], in assay [8], in assay [12] and in assay [13] was “inactive” each time. The Potency entry in [15] and in assay [16] was “inactive” each time. In addition, the result in [17], in [6] and in assay [11] was inactive. Also, in assay [18], the max response was 1.42%.
In the case of `CCCCCCCCOC(=O)CCCCCCCCC(=O)OCCCCCCCC`, the Potency result in [1], in [3], in [4], in [5], in [7] and in assay [8] was “inactive” each time. Also, the Potency result in [9], in assay [10], in [12], in [13], in assay [14] and in [16] was “inactive” throughout. The call in assay [17], in assay [6] and in [11] was inactive. Also, the max response in assay [18] was 6.02%.
Consider `CC(=O)OC(C)OC(C)=O`, for which the Potency result in assay [1], in assay [2], in assay [3], in assay [4], in assay [5] and in assay [19] was “inactive” each time. The Potency result in [10], in assay [12], in assay [13], in [14], in assay [15] and in [16] was “inactive” each time. In addition, the max response in assay [18] is 0.965%. Besides, the compound was classed as inactive in assay [6] and in [11].
`CCCOc1ccc2c(c1)CC[C@@H]1[C@@H]2CC[C@]2(C)C(OC)CC[C@@H]12` (stereo partly specified): the Potency entry in assay [1], in [2], in [3], in [4], in assay [5] and in assay [19] was “inactive” each time. The Potency result in assay [7], in assay [8], in assay [10], in assay [12], in assay [13] and in assay [14] was “inactive” throughout. Further, the Potency result in [15] and in assay [16] was “inactive” in each case. In addition, in assay [18], the max response was 6.13%. Besides, the compound was called inactive in assay [6] and in assay [11].
For the compound `COc1cc(Cl)ccc1Cl`, the Potency result in assay [1], in [3], in [4], in assay [5], in [19] and in assay [8] was “inactive” in each case. For the same compound, the Potency result in [9], in assay [10], in [12], in assay [13], in assay [14] and in assay [15] was “inactive” in each case. Besides, the Potency result in assay [16] is “inactive”. In addition, the call in assay [17], in assay [6] and in assay [11] was inactive. Moreover, the max response in assay [18] was -0.591%.
As to `CCCNC(C)C(=O)Nc1c(C)csc1C(=O)OC` (stereo unspecified), the Potency result in [1], in [2], in assay [3], in assay [4], in [5] and in [7] was “inactive” in each case. The Potency entry in assay [8], in assay [9], in [10], in assay [12], in assay [13] and in [14] was “inactive” throughout. Also, the Potency result in [15] and in assay [16] was “inactive” in each case. Moreover, the compound was called inactive in assay [17], in [6] and in [11]. Further, the max response in assay [18] was -5.59%.
In the case of `CCOc1ccccc1N`, the Potency entry in assay [1], in [2], in assay [3], in [4], in assay [5] and in assay [19] was “inactive” in each case. Also, the Potency entry in assay [7], in assay [8], in assay [9], in assay [10], in assay [13] and in [14] was “inactive” in each case. Besides, in assay [16], the Potency result was “inactive”. For the same compound, the outcome in [17] and in assay [11] was inactive.
For the compound `CCC(=O)c1ccc2c(c1)N(CCCN(C)C)c1ccccc1S2`, the Potency is 10.7 µM (active) in [1], 19 µM (active) in assay [18], 10.7 µM (active) in assay [12] and 9.52 µM (active) in [13]. For the same compound, the Potency entry in [2], in assay [4], in assay [7], in assay [8], in assay [10] and in [16] was “inactive” in each case. Moreover, in [11], the result was inactive.
For `COC(=O)c1ccc2cc(C(=O)OC)ccc2c1`, the activity change, negative = cytotoxicity was -1.54% [at 15.8 µM] in assay [1], -1.22% [at 15.8 µM] in [12], 0.421% [at 15.8 µM] in [13] and 9.21% [at 15.8 µM] in assay [15]. Moreover, in assay [17], the viability change, negative = cytotoxic was 6.16% [at 15.8 µM]. For the same compound, the max response in assay [18] is -1.06%. For the same compound, the activity change in assay [2] is 4.58% [at 15.8 µM, hits give high values]; in assay [14], 2.83% [at 15.8 µM, hits give high values]. For the same compound, the cytotoxicity increase is -13.5% [at 15.8 µM] in assay [3]; -18% [at 15.8 µM] in [19]; -17.5% [at 15.8 µM] in [9]; -0.0057% [at 15.8 µM] in [10]; -0.23% [at 15.8 µM] in assay [16]. For the same compound, the activity change, negative = cytotoxic in assay [4] is 0.0732% [at 15.8 µM]; in assay [11], 3.7% [at 15.8 µM]. The values for the cytotoxicity in assay [5] and in assay [8] were -14.4% [at 15.8 µM] and -8.67% [at 15.8 µM], respectively.
With `CC/C=C\CCOC(=O)CCCCC`, the Potency entry in [1], in assay [2], in assay [3], in assay [4], in assay [5] and in [9] was “inactive” in each case. Besides, the Potency result in assay [12], in assay [13] and in [14] was “inactive” in each case. The max response in [18] was -9.86%. Also, the call in [6] was inactive.
As to `O=C(C(Cl)Cl)N1CCOC12CCCCC2`, the Potency result in assay [1], in assay [2], in assay [3], in assay [4], in [5] and in assay [8] was “inactive” throughout. Moreover, the Potency result in assay [9], in assay [10], in assay [12], in assay [13], in assay [14] and in assay [15] was “inactive” each time. In assay [16], the Potency entry was “inactive”. Besides, the call in [17], in assay [6] and in assay [11] was inactive. Also, the max response in assay [18] is 12.9%.
